A short description of test [1]: rapamycin-like changes in RPL19A-GFP expression – cell-based, S. cerevisiae, multiplex flow cytometry, primary screen (AID 1862; in the data active = percent of DMSO control GFP below about 86%;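 note: lower values mimic rapamycin by blocking the RPL19A rise seen in DMSO cells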). The conditions noted are these: S. cerevisiae RPL19A-GFP strain, flow cytometry fluorescence, 3 h; at 10 µM; stronger effect = lower value. Background: In flow cytometry, cells or beads pass a laser one at a time.
A short description of test [2]: TOR pathway GLN3 branch reporter MEP2-GFP changes – S. cerevisiae, multiplex flow cytometry, primary screen (AID 1867;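 active = GFP response, as percent of the DMSO control, above the screen-wide mean plus 3 SD, about 139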;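 note: median GFP channel fluorescence of barcode-gated MEP2-GFP cells measured by flow cytometry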). The conditions noted are these: S. cerevisiae MEP2-GFP strain, 3 h, at 10 µM, stronger effect = higher value, 100% means same as DMSO wells.
Test [3] is described as follows: TOR pathway RTG branch CIT2 reporter changes – S. cerevisiae, GFP fusion, multiplex flow cytometry, primary screen (AID 1870).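 Note: barcoded CIT2-GFP strain pooled with four other GFP strains with rapamycin as positive control; median GFP fluorescence per well over plate mean of DMSO wells so 100% = DMSO.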 The conditions noted are these: S. cerevisiae CIT2-GFP expression, 3 h, at 10 µM, stronger effect = higher value.
A short description of test [4]: TOR pathway LAP4-GFP level changes – S. cerevisiae, multiplex flow cytometry, primary screen (AID 1873;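 active = GFP signal, as percent of the solvent control, above the screen mean plus 3 SD, about 149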). The conditions noted are these: S. cerevisiae LAP4-GFP expression, 3 h, at 10 µM, stronger effect = higher value.
Test [5] can be described thus: yeast AGP1-GFP level changes, GLN3 branch – cell-based, multiplex flow cytometry, S. cerevisiae, primary screen (AID 1887;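 active = GFP signal above the screen-wide mean plus 3 SD, that is over about 124.5% of the solvent control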;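 note: AGP1-GFP fusion strain of S. cerevisiae within a five-strain barcoded multiplex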). The conditions noted are these: 3 h, at 10 µM, stronger effect = higher value.
Test [6] can be described thus: reduced mouse 2C T cell binding to pMHC/ICAM-1 vesicles – MLPCN validation set, flow cytometry, LFA-1/ICAM-1 modulator project, pilot screen (AID 2523;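 active = response below a set limit, under 55% cells CD8-positive and vesicle-bound, and CD8 cells' 90th-percentile brightness under 279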;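 for vesicle binding response: mean PE anti-B7-1 fluorescence of CD8+ cells relative to row control; 100% = QL9-loaded vesicles with DMSO vehicle in the same plate row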). The conditions noted are these: 2C mouse CD8+ T cells, at 7 µM, stronger effect = lower value; double positive events: measured here: CD8+/vesicle+ event percentage.
The target in test [7] is Integrin beta-1 (Homo sapiens) + Integrin alpha-4 (Homo sapiens) (UniProt P13612+P05556). The test is described as follows: alpha4beta1 integrin LIBS antibody binding reduction – U937 cells, HUTS-21 mAb, flow cytometry, validation set, VLA-4 allosteric modulator project, pilot screen (AID 2674;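 active = inhibition above 50%, about 3 SD of the validation set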;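 note: antibody binding induced by the VLA-4 ligand LDV present at three times its Kd; 0% = LDV ligand with antibody and no compound and 100% = antibody without LDV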). The conditions noted are these: HUTS-21 LIBS mAb binding, at 6.7 µM, stronger effect = higher value, binding induced by LDV ligand.

The nature of test [8]: calorie-restriction mimetic ROS inhibitors, yeast – validation compound set, pilot screen (AID 2706;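 active = superoxide response below 65% of plate, a cut near 3 SD across the whole screen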;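 note: yeast exposed to compound for one week at 30 degrees C before staining; 100% = mean of all compound wells on the same plate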). The conditions noted are these: S. cerevisiae aging, superoxide DHE fluorescence; at 10 µM, stronger effect = lower value.
Test [9] addresses Beta-adrenergic receptor kinase 1 (Homo sapiens) (UniProt P25098). Briefly: GRK2 binders displacing RNA aptamer, biochemical, validation, human GRK2, bead flow cytometry (AID 488806;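 active = aptamer binding inhibition above 30%, about 3 SD of noise from non-fluorescent compounds; inactive = inhibition at or below 30%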). The conditions noted are these: bead-bound GRK2, FAM-aptamer displacement, at 10 µM, stronger effect = higher value.
The target of test [10] is AP-2 complex subunit beta (Homo sapiens) (UniProt P63010). Briefly: beta-arrestin/AP2 interaction blockers – biochemical, validation set, GST-AP2 beads, flow cytometry, pilot screen (AID 504541;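 active = inhibition above 54%, about 3 SD of non-fluorescent compounds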;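 note: AP2 carries R879A mutation and is captured from E. coli lysate; bead-bound FITC arrestin peptide fluorescence measuring arrestin peptide binding to AP2; 0% = DMSO wells and 100% = excess unlabeled arrestin peptide control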). The conditions noted are these: FITC arrestin peptide, at 10 µM, stronger effect = higher value, AP2 beta2 appendage fragment, R879A mutant.
Test [11] in a line: cytosolic pH regulators acting via V-ATPase – S. cerevisiae, pHLuorin, HTS validation (AID 504600; in the data active = response above about 15%;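 note: plate controls were DMSO for no effect and reference compound for full effect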). The conditions noted are these: V-ATPase proton transport, at 10 µM, stronger effect = higher value.
Test [12] relates to anti-desmoglein-3 scFv antibody binding to human DSG3. The test is described as follows: blockers of pathogenic pemphigus antibody–desmoglein-3 binding – biochemical, validation compound set, bead-based, flow cytometry, pilot screen (AID 588368;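 active = binding below the plate cutoff, the plate median minus 3 SD, with a reading above zero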;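 note: signal is the median channel fluorescence of bead-bound GFP antibody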). The conditions noted are these: Protein G beads, DSG3-Fc, scFv-GFP binding, at 10 µM, stronger effect = lower value.
The nature of test [13]: Nile Red efflux blockade in pump-expressing yeast – validation compound set, multiplex, phenotypic, pilot screen (AID 588506;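 active = efflux inhibition above 0.42, the validation set average plus 4 SD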;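 note: Nile Red retained in cells so higher fluorescence means more efflux inhibition; 0 = negative control wells and 1 = enniatin B 25 µM full block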). The conditions noted are these: S. cerevisiae pump-expressing triplex, Nile Red efflux flow cytometry; at 10 µM; stronger effect = higher value; the pumps come from Candida albicans.
The target in test [14] is ATP-binding cassette sub-family B member 6 (Homo sapiens) (UniProt Q9NP58). The test is described as follows: blockers of ABCB6-driven porphyrin uptake – K562-ABCB6 cells, flow cytometry, validation set, pilot screen (AID 588550;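 active = inhibition above the screen-wide mean plus 3 SD, about 51%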;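 note: 0% = DMSO wells and 100% = benzethonium chloride 70 µM positive control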). The conditions noted are these: K562-ABCB6 porphyrin accumulation, 1 h, at 10 µM, stronger effect = higher value.
Test [15] can be described thus: AML differentiation inducers, ER-HoxA9 marrow cells – cell-based, GFP/MAC1 double positive, flow cytometry, validation set, primary screen (AID 588685;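 active = differentiation response of at least 50%, scaled between solvent and reference control, from cells with both markers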;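 note: compound exposure lasts four days before antibody staining and flow analysis; 0% = DMSO wells and 100% = 5 µM fulvestrant positive control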). The conditions noted are these: stronger effect = higher value, normalized: vehicle 0, fulvestrant 100.

Records with an inconclusive call do not appear. Calls of active or inactive are those of the source.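 Rule for the calls, unless noted: active = percent response above a set limit, the screen-wide mean plus 3 SD (cut at about 130% in these data); inactive = the rest.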

Sequence of ATP-binding cassette sub-family B member 6 (Homo sapiens) (Q9NP58 whole entry, looked up): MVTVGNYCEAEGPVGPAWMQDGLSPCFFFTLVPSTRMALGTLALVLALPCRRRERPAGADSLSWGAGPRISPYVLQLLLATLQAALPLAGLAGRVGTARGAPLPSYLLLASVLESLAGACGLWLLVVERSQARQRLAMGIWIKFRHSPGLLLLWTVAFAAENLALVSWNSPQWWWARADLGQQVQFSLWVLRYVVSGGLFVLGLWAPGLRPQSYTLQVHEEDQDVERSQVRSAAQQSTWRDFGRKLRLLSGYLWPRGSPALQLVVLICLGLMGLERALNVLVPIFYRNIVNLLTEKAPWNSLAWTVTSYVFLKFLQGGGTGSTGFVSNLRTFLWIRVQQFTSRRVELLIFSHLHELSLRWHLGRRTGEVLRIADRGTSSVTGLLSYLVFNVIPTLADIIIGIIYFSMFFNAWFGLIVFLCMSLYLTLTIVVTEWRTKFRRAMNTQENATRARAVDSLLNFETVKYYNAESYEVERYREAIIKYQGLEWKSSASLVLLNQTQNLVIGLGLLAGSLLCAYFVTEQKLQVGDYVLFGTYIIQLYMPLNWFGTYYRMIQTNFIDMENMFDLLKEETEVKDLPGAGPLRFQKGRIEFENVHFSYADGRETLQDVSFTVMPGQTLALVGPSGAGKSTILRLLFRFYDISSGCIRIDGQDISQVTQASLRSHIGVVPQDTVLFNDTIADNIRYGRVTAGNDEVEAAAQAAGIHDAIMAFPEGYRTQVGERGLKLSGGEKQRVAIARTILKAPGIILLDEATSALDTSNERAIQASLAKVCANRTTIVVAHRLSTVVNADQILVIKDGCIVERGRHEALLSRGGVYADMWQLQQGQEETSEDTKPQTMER
Sequence of Integrin beta-1 (Homo sapiens) + Integrin alpha-4 (Homo sapiens) (P05556 whole entry, looked up): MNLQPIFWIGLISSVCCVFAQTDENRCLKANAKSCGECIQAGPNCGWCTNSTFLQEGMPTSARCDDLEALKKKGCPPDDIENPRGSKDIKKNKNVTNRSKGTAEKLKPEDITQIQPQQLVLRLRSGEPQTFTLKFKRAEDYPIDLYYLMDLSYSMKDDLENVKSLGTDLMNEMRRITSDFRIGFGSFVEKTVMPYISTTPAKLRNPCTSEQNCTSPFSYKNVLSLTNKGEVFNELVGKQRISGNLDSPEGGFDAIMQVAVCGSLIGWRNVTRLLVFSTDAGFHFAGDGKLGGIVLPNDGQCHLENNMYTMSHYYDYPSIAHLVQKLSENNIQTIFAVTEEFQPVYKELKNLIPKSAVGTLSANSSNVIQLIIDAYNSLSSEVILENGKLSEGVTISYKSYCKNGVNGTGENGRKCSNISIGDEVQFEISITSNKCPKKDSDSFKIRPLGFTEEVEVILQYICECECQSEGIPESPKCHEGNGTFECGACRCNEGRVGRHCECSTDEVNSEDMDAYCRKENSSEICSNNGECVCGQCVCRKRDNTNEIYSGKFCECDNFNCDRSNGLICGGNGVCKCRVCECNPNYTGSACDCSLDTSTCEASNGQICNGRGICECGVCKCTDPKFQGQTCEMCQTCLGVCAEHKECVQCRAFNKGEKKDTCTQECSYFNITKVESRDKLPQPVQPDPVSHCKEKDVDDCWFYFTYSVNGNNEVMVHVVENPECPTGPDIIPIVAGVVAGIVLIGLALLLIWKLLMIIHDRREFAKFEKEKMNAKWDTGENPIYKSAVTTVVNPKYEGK
Sequence of Integrin beta-1 (Homo sapiens) + Integrin alpha-4 (Homo sapiens) (P13612 whole entry, looked up): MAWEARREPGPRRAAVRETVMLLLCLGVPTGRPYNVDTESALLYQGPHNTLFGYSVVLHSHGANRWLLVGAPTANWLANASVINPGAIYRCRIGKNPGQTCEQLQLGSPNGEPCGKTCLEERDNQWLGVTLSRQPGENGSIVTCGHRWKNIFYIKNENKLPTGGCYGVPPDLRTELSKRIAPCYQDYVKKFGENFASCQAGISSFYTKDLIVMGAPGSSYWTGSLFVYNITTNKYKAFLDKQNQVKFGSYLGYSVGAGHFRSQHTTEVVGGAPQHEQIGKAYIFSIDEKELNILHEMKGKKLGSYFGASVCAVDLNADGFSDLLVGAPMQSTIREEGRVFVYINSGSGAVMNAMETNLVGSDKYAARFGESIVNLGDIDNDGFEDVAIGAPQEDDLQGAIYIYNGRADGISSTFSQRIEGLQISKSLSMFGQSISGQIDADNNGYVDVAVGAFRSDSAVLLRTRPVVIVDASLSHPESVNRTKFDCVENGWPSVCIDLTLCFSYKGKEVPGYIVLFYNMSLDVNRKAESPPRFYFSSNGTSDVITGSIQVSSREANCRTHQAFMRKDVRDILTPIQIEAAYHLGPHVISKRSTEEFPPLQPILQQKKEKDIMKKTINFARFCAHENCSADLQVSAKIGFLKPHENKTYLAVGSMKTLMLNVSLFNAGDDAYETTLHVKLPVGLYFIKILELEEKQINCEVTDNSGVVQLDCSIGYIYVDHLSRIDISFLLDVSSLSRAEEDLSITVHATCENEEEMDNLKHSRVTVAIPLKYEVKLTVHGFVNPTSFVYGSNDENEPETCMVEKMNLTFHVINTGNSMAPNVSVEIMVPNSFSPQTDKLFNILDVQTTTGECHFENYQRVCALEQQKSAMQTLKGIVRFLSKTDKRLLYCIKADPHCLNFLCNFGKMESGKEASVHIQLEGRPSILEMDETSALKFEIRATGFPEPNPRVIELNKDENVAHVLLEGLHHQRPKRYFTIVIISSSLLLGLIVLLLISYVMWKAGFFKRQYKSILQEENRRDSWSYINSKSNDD
Sequence of AP-2 complex subunit beta (Homo sapiens) (P63010 whole entry, looked up, the tested form may be a part, one chain of several): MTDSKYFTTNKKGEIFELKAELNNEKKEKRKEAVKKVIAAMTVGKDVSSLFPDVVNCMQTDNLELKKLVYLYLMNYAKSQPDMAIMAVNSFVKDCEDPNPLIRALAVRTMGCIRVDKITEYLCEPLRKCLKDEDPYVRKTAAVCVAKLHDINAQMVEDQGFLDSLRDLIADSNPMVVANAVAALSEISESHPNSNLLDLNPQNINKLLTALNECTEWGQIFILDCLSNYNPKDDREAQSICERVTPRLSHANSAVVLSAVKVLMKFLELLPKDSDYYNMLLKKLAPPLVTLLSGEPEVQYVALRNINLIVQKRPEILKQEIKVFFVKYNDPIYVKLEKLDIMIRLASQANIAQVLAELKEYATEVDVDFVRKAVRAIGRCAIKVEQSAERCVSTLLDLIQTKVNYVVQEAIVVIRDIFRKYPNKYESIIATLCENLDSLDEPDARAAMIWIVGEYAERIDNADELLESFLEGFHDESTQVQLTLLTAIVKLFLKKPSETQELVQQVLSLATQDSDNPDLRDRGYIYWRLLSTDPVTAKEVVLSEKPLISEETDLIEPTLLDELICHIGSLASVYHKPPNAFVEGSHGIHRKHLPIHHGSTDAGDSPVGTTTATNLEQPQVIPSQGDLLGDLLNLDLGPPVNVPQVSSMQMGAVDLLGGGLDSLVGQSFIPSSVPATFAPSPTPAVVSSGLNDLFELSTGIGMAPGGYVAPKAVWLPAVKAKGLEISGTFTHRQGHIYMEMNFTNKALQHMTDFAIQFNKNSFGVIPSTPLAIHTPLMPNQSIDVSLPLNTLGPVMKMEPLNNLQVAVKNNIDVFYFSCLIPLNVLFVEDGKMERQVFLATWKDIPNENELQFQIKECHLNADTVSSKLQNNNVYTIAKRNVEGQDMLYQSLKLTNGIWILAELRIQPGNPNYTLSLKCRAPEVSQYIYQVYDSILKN
Sequence of Beta-adrenergic receptor kinase 1 (Homo sapiens) (P25098 whole entry, looked up): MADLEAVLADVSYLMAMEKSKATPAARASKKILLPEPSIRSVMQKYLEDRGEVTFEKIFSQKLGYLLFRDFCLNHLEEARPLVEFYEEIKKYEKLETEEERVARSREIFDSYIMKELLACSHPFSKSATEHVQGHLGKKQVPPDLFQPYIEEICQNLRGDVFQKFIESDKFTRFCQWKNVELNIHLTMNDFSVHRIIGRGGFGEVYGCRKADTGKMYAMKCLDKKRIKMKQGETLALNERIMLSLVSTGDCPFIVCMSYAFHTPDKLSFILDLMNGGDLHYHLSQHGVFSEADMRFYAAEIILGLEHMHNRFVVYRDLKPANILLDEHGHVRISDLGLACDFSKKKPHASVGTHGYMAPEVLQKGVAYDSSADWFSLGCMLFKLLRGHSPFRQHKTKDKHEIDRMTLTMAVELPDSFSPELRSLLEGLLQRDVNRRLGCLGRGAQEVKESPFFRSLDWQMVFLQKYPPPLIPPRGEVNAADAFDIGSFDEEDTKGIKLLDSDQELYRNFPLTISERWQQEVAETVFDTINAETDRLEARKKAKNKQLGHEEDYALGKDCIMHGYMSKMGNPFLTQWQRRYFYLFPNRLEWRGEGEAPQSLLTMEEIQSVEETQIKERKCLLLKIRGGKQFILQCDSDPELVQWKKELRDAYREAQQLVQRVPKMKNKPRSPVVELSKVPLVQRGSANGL

A word on the inhibition: it is the change of the read-out against control, counted positive when it falls. For the compound `COc1ccc2[nH]c3c(c2c1)CCn1c-3nc2ccccc2c1=O`, the percent of DMSO control GFP in test [1] is 101% (inactive). Besides, the GFP response vs DMSO was 105% (inactive) in [2] and 116% (inactive) in test [4]. In addition, the percent response of DMSO control in test [3] is 104% (inactive). For the same compound, the GFP response, % of DMSO in test [5] is 101% (inactive). Also, in test [6], the double positive events was determined as 48.2%. Besides, in [6], the vesicle binding response is 168% (inactive). Besides, the inhibition was 2.56% (inactive) in [7], 10.7% (inactive) in [10] and 7% (inactive) in [14]. Besides, in [8], the superoxide response (% of plate) was 95.3% (inactive). Further, in test [9], the aptamer binding inhibition is -2% (inactive). Moreover, the response in test [11] was 11.4% (inactive). For the same compound, the binding (% of control) in test [12] is 97.2% (inactive). Also, the efflux inhibition (fraction of control) in [13] was -0.12 (inactive). The differentiation response in [15] is 0% (inactive).
Turning to `CCOC(=O)c1ccc(N2C(=O)C(CC(N)=O)N(CCc3ccc(OC)c(OC)c3)C2=S)cc1` (stereo not given), the percent of DMSO control GFP in test [1] is 96.9% (inactive). Further, the GFP response vs DMSO in test [2] is 105% (inactive); in [4] it was 96.4% (inactive). Also, the percent response of DMSO control in test [3] was 94.9% (inactive). For the same compound, the GFP response, % of DMSO in test [5] is 88.8% (inactive). Also, in [6], the double positive events was determined as 46.3%. Besides, the vesicle binding response in [6] is 153% (inactive). Besides, the inhibition in [7] was -10.5% (inactive); in test [10], 18.9% (inactive); in test [14] it was 21% (inactive). The superoxide response (% of plate) in test [8] is 107% (inactive). The aptamer binding inhibition in [9] was 2% (inactive). The response in test [11] was 1.03% (inactive). Besides, the binding (% of control) in test [12] is 97.2% (inactive). For the same compound, the efflux inhibition (fraction of control) in test [13] was 0.75 (active). Also, in test [15], the differentiation response was -21.2% (inactive).
As to `CN(C)CCC(c1ccc(Br)cc1)c1ccccn1` (stereo not given), the percent of DMSO control GFP in [1] was 103% (inactive). The GFP response vs DMSO in test [2] was 101% (inactive); in test [4], 97.4% (inactive). For the same compound, the percent response of DMSO control in [3] was 94.9% (inactive). In test [5], the GFP response, % of DMSO was 100% (inactive). For the same compound, the double positive events in test [6] is 56.9%. Also, the vesicle binding response in test [6] was 182% (inactive). The results for the inhibition in [7], in test [10] and in [14] were 36.1% (inactive), -4.8% (inactive) and 12% (inactive), respectively. In test [8], the superoxide response (% of plate) was 106% (inactive). The aptamer binding inhibition in test [9] was 2% (inactive). The response in test [11] is 2.41% (inactive). In addition, the binding (% of control) in test [12] is 103% (inactive). Besides, the efflux inhibition (fraction of control) in test [13] is 0.18 (inactive). In addition, the differentiation response in test [15] is -1.82% (inactive).
For `CCCCC1C(=O)N(c2ccccc2)N(c2ccccc2)C1=O`, the percent of DMSO control GFP in test [1] is 98.1% (inactive). The GFP response vs DMSO in test [2] is 117% (inactive); in test [4], 89.7% (inactive). The percent response of DMSO control in test [3] is 101% (inactive). Further, the GFP response, % of DMSO in test [5] was 97.5% (inactive). In [6], this compound returned a double positive events of 66%. Besides, the vesicle binding response in [6] was 258% (inactive). Also, the inhibition in [7] is 3.55% (inactive); in test [10], 33.1% (inactive); in [14] it was 8% (inactive). Besides, in test [8], the superoxide response (% of plate) is 94.9% (inactive). Besides, the aptamer binding inhibition in test [9] is 0% (inactive). In test [11], the response was -1.74% (inactive). Besides, the binding (% of control) in test [12] is 111% (inactive). The efflux inhibition (fraction of control) in test [13] was -0.06 (inactive). For the same compound, the differentiation response in test [15] is 17.2% (inactive).
Turning to `CC(=O)OCC(=O)[C@H]1CC[C@H]2[C@@H]3CC=C4C[C@@H](O)CC[C@]4(C)[C@H]3CC[C@]12C`, the percent of DMSO control GFP in test [1] is 106% (inactive). Further, the GFP response vs DMSO in test [2] was 95.9% (inactive); in [4] it was 115% (inactive). Further, the percent response of DMSO control in test [3] was 114% (inactive). Moreover, in [5], the GFP response, % of DMSO was 89.4% (inactive). The double positive events in test [6] was 59.7%. In test [6], the vesicle binding response is 174% (inactive). Also, the inhibition is 4.42% (inactive) in test [7], -2.87% (inactive) in test [10] and 6% (inactive) in test [14]. For the same compound, the superoxide response (% of plate) in test [8] is 99% (inactive). The aptamer binding inhibition in test [9] is 0% (inactive). Moreover, in [11], the response is 0.3% (inactive). Moreover, the binding (% of control) in [12] is 101% (inactive). For the same compound, in [13], the efflux inhibition (fraction of control) is 0.29 (inactive). Also, in [15], the differentiation response is -27.6% (inactive).

Values taken from PubChem BioAssay.
